Screening data deposited in PubChem by National Center for Advancing Translational Sciences (NCATS).
BCR signal inh – chronic active BCR signaling inhibition | ABC-DLBCL IkBa-CBG/CBR reporter, luminescence ratio, 4 h | Potency, µM (doses to about 46.1 µM), for inactives: at the top dose activity change, negative = inhibition, actives largely listed as inhibitors | 340,000 tested, 0.05% active | AID 493014; active = well fitted inhibition curve with a large enough effect in the signal ratio, with a control signal flat, not every such curve was filed as active; inconclusive = small, poorly fitted or top-dose-only effect, or effect the other way, or a change in a side signal; the % refers to the signal ratio;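 note: potency is the fitted concentration of half-maximal effect; plate controls were basal doxycycline-induced cells for no effect and cells given 10 µM MG132 for full effect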
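Cell line TMD8 (human ABC DLBCL), stably expressing tet-inducible CBG68-IkBa fusion and CBR; IMDM/0.5% FBS; cpd up to 46 uM; dox induction, 4 h, 37C/5% CO2; dual luminescence; green/red ratio; MG132 control.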
DT40 TDP1 no CPT – qHTS for Inhibitors of human tyrosyl-DNA phosphodiesterase 1 (TDP1): qHTS in cells in absence of CPT; DT40 Tdp1-/- hTDP1 cells, no CPT, ATP luminescence, 48 h; 420,000 tested, 15% active; Potency, µM (titrated, usually from 46.2 µM), inactives show at the highest dose activity change, negative = growth inhibition, hits mostly inhibitors; AID 686978, 2013; note: potency is the fitted concentration of half-maximal effect; % is set by controls: 0 for no effect and ±100 for the full control effect; nearly all actives have a fitted effect of over 55% in size
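Growth of hTDP1-complemented DT40 Tdp1-knockout cells is measured by ATP luminescence after at least 48 hr compound exposure at 37 °C, with DMSO substituting for the 20 nM CPT used in the parallel screen.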
IL-1B inflam inh – inhibitors of inflammasome signaling (IL-1 beta secretion). THP-1 LPS/ATP IL-1B secretion, AlphaLISA, 16 h; stronger effect = lower value. activity change, % at 57.5 µM. 360,000 tested, 4.7% active; in the data active = activity change below about -50%; inconclusive = mostly about -30% to -49%; note: % is set by controls: 0 for no effect and ±100 for the full control effect
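THP-1 cells pretreated 1 hr with compounds (up to 57.5 uM final), then stimulated with LPS (250 ng/mL final) plus ATP (1.25 mM final); secreted IL-1B measured by AlphaLISA after 16 hr, decreased signal indicating inhibition.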
SW480 rerep – inducers of DNA re-replication in SW480 colon cancer cells; SW480 DNA re-replication, Hoechst DNA content imaging, 48 h; 340,000 tested, 1.8% active; Potency, µM (doses to about 46.1 µM), for the others: at the top dose re-replication activation, usual class: activators; AID 624297; note: potency is the fitted concentration of half-maximal effect; % of control where 0% means no effect; nearly all actives have a fitted effect of over 55% in size
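Compounds, transferred as 23 nL by pin tool, were incubated with cells for 48 hr; DNA content per nucleus was then quantified by Hoechst staining and fluorescence plate imaging.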
MCF10A rerep – inducers of DNA re-replication in MCF 10A breast cells; AID 624296; Potency, µM (highest dose often 46.1 µM), for inactives: at the highest dose activity, positive = re-replication, most hits filed as activators; 350,000 tested, 2.9% active; MCF 10A DNA re-replication, Hoechst nuclear intensity, 48 h; note: potency is the fitted concentration of half-maximal effect; % of control where 0% means no effect; nearly all actives have a fitted effect of over 50% in size
DT40 TDP1 CPT – growth inhibition of DT40 Tdp1-/-;hTDP1 cells with camptothecin (screen for TDP1 inhibitors); chicken DT40 Tdp1-/-;hTDP1 cells + 20 nM CPT, ATP luminescence, 48 h; Potency, µM (series often up to 46.2 µM), without a hit: at the highest dose activity change, negative = growth inhibition, hits mostly inhibitors; 420,000 tested, 12% active; AID 686979; note: potency is the fitted concentration of half-maximal effect; % is set by controls: 0 for no effect and ±100 for the full control effect; nearly all actives have a fitted effect of over 55% in size
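Chicken DT40 Tdp1-/- cells complemented with human TDP1, 400 cells/well, exposed to compounds plus 20 nM camptothecin for at least 48 h at 37 C; viability read as ATP content by CellTiter-Glo luminescence.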
* hit, by the source's call; [ ] = remark or other dose. Shown are actives, neighbours in structure and some others; about 19% of the full set was active somewhere. Unless noted, calls come from the whole dose curve; as a rule, active = well fitted curve in the direction sought with a large enough effect; inconclusive = small, poorly fitted or top-dose-only effect, or another doubt; inactive = no such curve, though single readings can be large; an effect the other way counts as inactive or inconclusive.

How did Cc1ccc(S(=O)(=O)N2CCCCC2)cc1C(=O)OC(C)C(=O)NCC1CCCCC1 (configuration not stated) do in these assays?
BCR signal inh: 1%; DT40 TDP1 no CPT: 18µM*; IL-1B inflam inh: -24; SW480 rerep: -5%; MCF10A rerep: inconclusive; DT40 TDP1 CPT: inconclusive

How did CC(C)c1nc(SCC(=O)Nc2ccc(N(C)C)cc2)c2ccccc2n1 do in these assays?
BCR signal inh: -1%; DT40 TDP1 no CPT: inconclusive; IL-1B inflam inh: -22; SW480 rerep: inconclusive; MCF10A rerep: inconclusive; DT40 TDP1 CPT: 23µM*

Results for C/C(=N/NC(=O)c1cccs1)c1ccc(NC(=O)COc2ccc(Cl)cc2Cl)cc1 ?
BCR signal inh: -9%; DT40 TDP1 no CPT: inconclusive; IL-1B inflam inh: -11; SW480 rerep: 9.2µM*; MCF10A rerep: 6.5µM*; DT40 TDP1 CPT: 15µM*

What do the screens show for `CCN1CCN(C(c2cccc(Cl)c2)c2c(O)cc(C)n(CCOC)c2=O)CC1` (configuration not stated)?
DT40 TDP1 no CPT: -9%; DT40 TDP1 CPT: 5%

Results for CCN1CCN(c2cc(N3CCc4ccccc4C3)c(F)cc2[N+](=O)[O-])CC1 ?
BCR signal inh: inconclusive; DT40 TDP1 no CPT: 10µM*; IL-1B inflam inh: -104*; SW480 rerep: inconclusive; MCF10A rerep: inconclusive; DT40 TDP1 CPT: 16µM*

What do the screens show for `COc1ccc(N2CCN(CC(O)COC(c3ccc(F)cc3)c3ccc(F)cc3)CC2)cc1` (configuration not stated)?
BCR signal inh: -9%; DT40 TDP1 no CPT: 29µM*; IL-1B inflam inh: -12; SW480 rerep: inconclusive; MCF10A rerep: 12%; DT40 TDP1 CPT: 18µM*

Results for O=[N+]([O-])c1ccc(CN2CC(N3CCC(Cc4ccccc4)CC3)CS2(=O)=O)cc1 (configuration not stated) ?
DT40 TDP1 no CPT: 16µM*; IL-1B inflam inh: 6; DT40 TDP1 CPT: 16µM*

Results for COc1ccc(OCCN2CCC(C(=O)NC(c3ccc(Cl)cc3)c3ncccc3C)CC2)cc1 (configuration not stated) ?
DT40 TDP1 no CPT: inconclusive; DT40 TDP1 CPT: 23µM*

How did COc1ccc(-c2cnc3c(NC=O)cc(-c4ccc(S(C)(=O)=O)cc4)cn23)cc1OC do in these assays?
DT40 TDP1 no CPT: 2.9µM*; IL-1B inflam inh: -19; DT40 TDP1 CPT: 2.9µM*

Results for Cc1cccc(NC(=O)C(Cc2ccccc2)n2cccc2)c1 (configuration not stated) ?
BCR signal inh: -1%; DT40 TDP1 no CPT: inconclusive; IL-1B inflam inh: inconclusive; SW480 rerep: 0%; MCF10A rerep: -1%; DT40 TDP1 CPT: inconclusive

How did O=C(CCNC(=O)c1ccc(Cl)cc1)NCc1ccco1 do in these assays?
BCR signal inh: 7%; DT40 TDP1 no CPT: -13%; IL-1B inflam inh: 0; SW480 rerep: -8%; MCF10A rerep: -3%; DT40 TDP1 CPT: -7%

How did N#CC(c1ccccc1)c1ccc2c(C(F)(F)F)cc(C(F)(F)F)nc2n1 (configuration not stated) do in these assays?
BCR signal inh: 18%; DT40 TDP1 no CPT: 18µM*; IL-1B inflam inh: -83*; SW480 rerep: -3%[9.22 µM]; MCF10A rerep: inconclusive; DT40 TDP1 CPT: 13µM*

What do the screens show for `CNC(C)C#Cc1ccc2c(=O)c3cc(C)c(C)cc3oc2c1` (configuration not stated)?
DT40 TDP1 no CPT: 29µM*; IL-1B inflam inh: inconclusive; SW480 rerep: inconclusive; MCF10A rerep: inconclusive; DT40 TDP1 CPT: inconclusive

Results for Cc1nn(C)cc1/C=N\NC(=O)c1ccc2c(c1)c(C)c(C)n2Cc1ccccc1 ?
BCR signal inh: inconclusive; DT40 TDP1 no CPT: -7%; IL-1B inflam inh: -8; SW480 rerep: 1%; MCF10A rerep: inconclusive; DT40 TDP1 CPT: -7%

How did CCc1nnc(NC(=O)c2nc(SCc3ccc(F)cc3)ncc2Cl)s1 do in these assays?
DT40 TDP1 no CPT: -18%; DT40 TDP1 CPT: -10%

Results for Cc1cc(O)c(C)c2c1CC[C@H]1[C@H](C)C(=O)O[C@H]21 ?
DT40 TDP1 no CPT: -16%[9.04 µM]; DT40 TDP1 CPT: 4%[9.04 µM]

How did O=S(=O)(NC(=NCc1ccccc1)c1ccc(F)cc1)c1ccc(Cl)cc1 do in these assays?
BCR signal inh: 3%; DT40 TDP1 no CPT: -13%; IL-1B inflam inh: 0; SW480 rerep: -59%; MCF10A rerep: 0.73µM*; DT40 TDP1 CPT: -6%

What do the screens show for `Cc1cc(=O)n(CC(=O)N2CCN(c3ccc(F)cc3)CC2)c2c1c(C)nn2C`?
DT40 TDP1 no CPT: 21µM*; DT40 TDP1 CPT: 18µM*

Results for COc1ccc(OC)c(-c2csc(NC(=O)CSc3nnnn3C)n2)c1 ?
BCR signal inh: 2%; DT40 TDP1 no CPT: -1%; IL-1B inflam inh: -10; SW480 rerep: -6%; MCF10A rerep: 0%; DT40 TDP1 CPT: -4%

How did NC(=S)N/N=C/c1ccc2cccc(OCc3ccccc3)c2n1 do in these assays?
BCR signal inh: inconclusive; DT40 TDP1 no CPT: 29µM*; IL-1B inflam inh: -7; SW480 rerep: 14%; MCF10A rerep: inconclusive; DT40 TDP1 CPT: inconclusive

How did CCCC(=O)NCc1cc(-c2nn(C)c(=O)c3ccccc23)ccc1C do in these assays?
BCR signal inh: 1%; DT40 TDP1 no CPT: -12%; IL-1B inflam inh: -3; SW480 rerep: -2%; MCF10A rerep: 12%; DT40 TDP1 CPT: -28%

How did Cn1c(=O)c2c(nc(Oc3ccccc3)n2Cc2c(Cl)cccc2Cl)n(C)c1=O do in these assays?
DT40 TDP1 no CPT: 2%; DT40 TDP1 CPT: 8%

How did COc1ccc(-n2c(C)cc(C(=O)CCl)c2C)cc1 do in these assays?
BCR signal inh: inconclusive; DT40 TDP1 no CPT: 1.8µM*; IL-1B inflam inh: -77*; SW480 rerep: 2.6µM*; MCF10A rerep: 6.5µM*; DT40 TDP1 CPT: 1.5µM*

How did O=C(CN1C(=O)NC(c2ccccc2)(c2ccccc2)C1=O)N1CCN(c2ccccc2F)CC1 do in these assays?
BCR signal inh: -2%; DT40 TDP1 no CPT: 4.1µM*; IL-1B inflam inh: inconclusive; SW480 rerep: -3%; MCF10A rerep: 18%; DT40 TDP1 CPT: inconclusive
